A number with no mark means an inactive call. For some of these results: Entries with a potency or affinity are not part of this list. Active and inactive are the calls of the source. Unless noted, how the calls were made is not given here.
How the values were obtained:
[1] = antimalarial activity against Dd2 strain (AID 2302;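 active means growth inhibition above 50% at the single 2 µM test dose, taken to imply half-maximal potency below 2 µM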;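 further: 0% = DMSO untreated growth and 100% = chloroquine plus artemisinin killed control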); conditions: P. falciparum Dd2 in RBCs, LDH growth readout, 72 h; at 2 µM; stronger effect = higher value
[2] = HepG2 cytotoxicity, primary screen, cytotoxicity control for P. falciparum antimalarial project, cell-based, ATP luminescence (AID 2303;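 active means inhibition above 50%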;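 further: 0% = DMSO wells and 100% = digitonin-killed cells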); conditions: HepG2 viability, 24-48 h, at 10 µM, stronger effect = higher value
[3] = biological target: L-lactate dehydrogenase (Plasmodium falciparum (isolate CDC / Honduras)) (UniProt Q27743); test: PfLDH activity inhibition – cell lysate, 3D7 strain, counter-screen for P. falciparum growth inhibition project (AID 2304);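 further: 0% = vehicle and 100% = reference inhibitor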; conditions: P. falciparum 3D7 crude extract, LDH APAD/NBT absorbance; at 2 µM; stronger effect = higher value
[4] = inhibition of 3D7 malaria parasite growth – strain 3D7 (AID 2306);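 further: 0% = DMSO wells and 100% = chloroquine plus artemisinin control wells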; conditions: P. falciparum 3D7 erythrocytic growth, LDH absorbance, 72 h; at 2 µM; stronger effect = higher value
[5] = biological target: Calcium-dependent protein kinase 1 (Plasmodium falciparum (isolate 3D7)) (UniProt P62344); test: PfCDPK1 kinase inhibitors, biochemical, TCAMS library (AID 1159585; cut-off not given, nearly all actives have IC50 up to about 0.98 µM;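 further: inhibitors leave more ATP so luminescence rises with inhibition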); conditions: recombinant PfCDPK1, Kinase-Glo ATP depletion luminescence
[6] = biological target: Plasmodium falciparum protein kinase 6 (PK6, PF3D7_1337100) (UniProt Q8IDW1); test: PfPK6 kinase inhibitors, biochemical, TCAMS library (AID 1159586); conditions: recombinant PfPK6, Kinase-Glo ATP depletion luminescence
[7] = biological target: Protein kinase 7 (PK7), Plasmodium falciparum 3D7 (PF3D7_0213400) (UniProt Q7YTF7); test: inhibition of Plasmodium PK7 catalytic activity – biochemical, TCAMS antimalarial set, Kinase-Glo luminescence (AID 1159587); conditions: recombinant PfPK7, Kinase-Glo ATP depletion luminescence
[8] = biological target: Calcium-dependent protein kinase 4 (Plasmodium falciparum (isolate 3D7)) (UniProt Q8IBS5); test: PfCDPK4 kinase inhibitors, biochemical, TCAMS library (AID 1159588; cut-off not given, nearly all actives have IC50 up to about 0.91 µM); conditions: recombinant PfCDPK4, Kinase-Glo ATP depletion luminescence
Sequence of Calcium-dependent protein kinase 4 (Plasmodium falciparum (isolate 3D7)) (Q8IBS5 whole entry, looked up): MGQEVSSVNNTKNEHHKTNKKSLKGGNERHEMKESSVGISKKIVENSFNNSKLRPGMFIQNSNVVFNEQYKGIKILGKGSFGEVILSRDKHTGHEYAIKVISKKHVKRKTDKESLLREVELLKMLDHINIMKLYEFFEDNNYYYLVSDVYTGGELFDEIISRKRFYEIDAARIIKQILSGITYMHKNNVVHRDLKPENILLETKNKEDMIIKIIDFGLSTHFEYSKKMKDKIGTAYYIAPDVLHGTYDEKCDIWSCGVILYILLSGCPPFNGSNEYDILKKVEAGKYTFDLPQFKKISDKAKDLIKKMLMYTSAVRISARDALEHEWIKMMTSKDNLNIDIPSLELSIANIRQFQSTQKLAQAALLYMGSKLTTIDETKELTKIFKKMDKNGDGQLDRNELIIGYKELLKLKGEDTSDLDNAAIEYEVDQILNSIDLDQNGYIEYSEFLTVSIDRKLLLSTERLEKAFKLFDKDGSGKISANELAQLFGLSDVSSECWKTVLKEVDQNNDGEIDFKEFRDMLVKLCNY

Sequence of L-lactate dehydrogenase (Plasmodium falciparum (isolate CDC / Honduras)) (Q27743 whole entry, looked up): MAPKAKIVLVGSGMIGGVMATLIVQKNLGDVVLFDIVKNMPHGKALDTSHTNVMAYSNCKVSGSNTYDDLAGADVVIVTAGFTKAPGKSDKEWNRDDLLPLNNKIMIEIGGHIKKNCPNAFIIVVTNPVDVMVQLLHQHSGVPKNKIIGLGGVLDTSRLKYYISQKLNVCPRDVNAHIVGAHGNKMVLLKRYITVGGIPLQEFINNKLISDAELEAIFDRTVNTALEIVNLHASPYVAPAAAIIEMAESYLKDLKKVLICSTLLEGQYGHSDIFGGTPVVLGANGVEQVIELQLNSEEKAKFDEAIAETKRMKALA
Sequence of Protein kinase 7 (PK7), Plasmodium falciparum 3D7 (PF3D7_0213400) (Q7YTF7 1-343): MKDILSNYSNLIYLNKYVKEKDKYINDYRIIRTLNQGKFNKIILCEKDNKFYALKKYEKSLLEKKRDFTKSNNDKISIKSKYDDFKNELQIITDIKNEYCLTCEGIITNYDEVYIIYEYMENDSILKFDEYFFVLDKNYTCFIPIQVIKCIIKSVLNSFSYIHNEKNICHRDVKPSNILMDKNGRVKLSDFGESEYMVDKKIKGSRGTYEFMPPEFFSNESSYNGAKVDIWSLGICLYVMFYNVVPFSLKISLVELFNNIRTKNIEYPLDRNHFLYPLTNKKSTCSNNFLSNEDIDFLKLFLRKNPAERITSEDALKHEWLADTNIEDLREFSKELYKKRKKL
Sequence of Plasmodium falciparum protein kinase 6 (PK6, PF3D7_1337100) (Q8IDW1 1-305): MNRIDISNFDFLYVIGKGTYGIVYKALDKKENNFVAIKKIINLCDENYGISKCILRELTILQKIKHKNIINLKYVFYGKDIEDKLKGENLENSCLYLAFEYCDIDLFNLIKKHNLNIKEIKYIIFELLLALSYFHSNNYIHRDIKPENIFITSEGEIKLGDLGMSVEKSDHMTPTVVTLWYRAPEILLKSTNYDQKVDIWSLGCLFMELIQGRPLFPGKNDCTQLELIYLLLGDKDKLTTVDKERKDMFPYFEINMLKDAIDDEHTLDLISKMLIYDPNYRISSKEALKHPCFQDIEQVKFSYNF
Sequence of Calcium-dependent protein kinase 1 (Plasmodium falciparum (isolate 3D7)) (P62344 whole entry, looked up): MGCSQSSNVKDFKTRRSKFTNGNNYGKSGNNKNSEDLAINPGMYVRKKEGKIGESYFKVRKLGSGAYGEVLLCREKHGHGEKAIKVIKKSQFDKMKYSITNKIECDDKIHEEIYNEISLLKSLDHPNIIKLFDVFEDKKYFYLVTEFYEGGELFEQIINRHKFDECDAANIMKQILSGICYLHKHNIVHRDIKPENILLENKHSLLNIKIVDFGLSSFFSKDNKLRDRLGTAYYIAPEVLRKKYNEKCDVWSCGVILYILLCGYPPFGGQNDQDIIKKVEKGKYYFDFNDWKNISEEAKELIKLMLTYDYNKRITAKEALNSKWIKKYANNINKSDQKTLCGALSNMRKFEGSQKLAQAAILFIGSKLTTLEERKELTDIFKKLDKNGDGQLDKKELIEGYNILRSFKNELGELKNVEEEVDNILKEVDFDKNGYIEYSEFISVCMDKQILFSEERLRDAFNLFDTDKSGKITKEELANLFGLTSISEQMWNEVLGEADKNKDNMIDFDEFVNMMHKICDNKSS

| SMILES | growth inhibition [1] | inhibition [2] | inhibition [3] | growth inhibition [4] | outcome [5] | outcome [6] | outcome [7] | outcome [8] |
| --- | --- | --- | --- | --- | --- | --- | --- | --- |
| COc1ccc(NC(=O)/C=C/c2ccc(Cl)c(C(F)(F)F)c2)cc1OCCN(C(C)C)C(C)C | 28% | 18% | -1% | 95% (active) | inactive | inactive | inactive | inactive |
| CCN(CC)Cc1cc(NC(=O)c2ccccc2O)ccc1Oc1ccc(Cl)cc1 | 88% (active) | 32% | 3% | 98% (active) | inactive | inactive | inactive | inactive |
| Cc1ccc(C2CCN(CCCCNC(=O)c3ccc(NC(=O)c4ccc(Cl)cc4)cc3)CC2)c(OCC2CC2)c1 | 95% (active) | 63% (active) | 0% | 101% (active) | inactive | inactive | inactive | inactive |
| COC(=O)C(c1ccc(NC(=O)[C@H](CC(C)C)NC(=O)OC(C)(C)C)cc1)c1ccc(NC(=O)[C@H](CC(C)C)NC(=O)OC(C)(C)C)cc1 | 42% | 0% | 2% | 94% (active) | inactive | inactive | inactive | inactive |
| CC(C)(C)OC(=O)N1CCC(C2CCN(C(=O)OC(C)(C)C)CC2)CC1 | 28% | -6% | 1% | 86% (active) | inactive | inactive | inactive | inactive |
| COc1cc(C(C)C)ccc1N1CCN(CCCCNC(=O)c2ccc(NC(=O)c3ccc(Cl)cc3)cc2)CC1 | 81% (active) | 25% | 3% | 98% (active) | inactive | inactive | inactive | inactive |
| O=C(Cc1cccc(Cl)c1)Nc1ccc(N2CCC(NCc3ccc4ncccc4c3)CC2)cc1 | 8% | 10% | -1% | 81% (active) | inactive | inactive | inactive | inactive |
| CCC(Nc1noc(-c2c(-c3ccccc3)noc2C)n1)c1ccccc1 (stereo not drawn) | 85% (active) | 4% | 1% | 99% (active) | inactive | inactive | inactive | inactive |
| O=C(NCC1CN(Cc2ccc(N3CCCC3)o2)CCCO1)c1ccc2c(c1)OCO2 (stereo not drawn) | 70% (active) | -3% | -1% | 83% (active) | inactive | inactive | inactive | inactive |
| O=C(/C=C/c1ccc(Cl)c(Cl)c1)NCCCCCN1CCC(NC(=O)Nc2ccc(Oc3ccccc3)cc2)C1 (stereo not drawn) | 6% | 35% | 4% | 99% (active) | inactive | inactive | inactive | inactive |
| O=S(=O)(Nc1cccc(CCN2CCCCC2CCN2CCCC2)c1)c1ccc(Oc2ccccc2)cc1 (stereo not drawn) | 1% | 52% (active) | -2% | 94% (active) | inactive | inactive | inactive | inactive |
| CCOC(=O)N1CCN(C(=O)Nc2ccc(Cl)cc2)CC1 | -2% | 4% | 0% | 92% (active) | inactive | inactive | inactive | inactive |
| Cc1[nH]c(C)c(-c2csc3ccccc23)c(=O)c1Cl | 75% (active) | 7% | 6% | 97% (active) | inactive | inactive | inactive | inactive |
| COc1cc(NCC(CN)Cc2ccc3c(c2)OCO3)nc2ccccc12 (stereo not drawn) | 6% | 41% | 0% | 94% (active) | inactive | inactive | inactive | inactive |
| CC(C)COc1ccc(Cl)cc1Cc1nc(-c2nc3ccc(CN4CCCCC4)cc3[nH]2)co1 | 70% (active) | 49% | -4% | 101% (active) | inactive | inactive | inactive | inactive |
| CC(C)Cn1c(Sc2ccc(C#N)c([N+](=O)[O-])c2)nnc1-c1ccccc1 | 12% | 17% | 2% | 83% (active) | inactive | inactive | inactive | inactive |
| O=C(NCC1CC1)C1CCN(C(c2ccccc2)c2cc(F)cc(F)c2)CC1 (stereo not drawn) | 95% (active) | -3% | 9% | 99% (active) | inactive | inactive | inactive | inactive |
| Cc1ccc(CON2C(N)=NC(N)=NC2(C)C)cc1C | 88% (active) | 64% (active) | -9% | 92% (active) | inactive | inactive | inactive | inactive |
| CN1CCC(N(C)C(=O)C=Cc2cn(-c3ccccc3)nc2-c2cc3ccccc3o2)CC1 | 5% | 38% | 2% | 92% (active) | inactive | inactive | inactive | inactive |
| CCCCCCCN(CCCCCCC)CCNc1cc(C)nc2ccccc12 | 31% | 39% | -2% | 89% (active) | inactive | inactive | inactive | inactive |
| O=C(Nc1ccnc2ccccc12)NC1CCN(CCc2ccccc2)CC1 | 43% | 7% | -3% | 100% (active) | inactive | inactive | inactive | inactive |

| SMILES | growth inhibition [1] | inhibition [2] | inhibition [3] | growth inhibition [4] | outcome [5] | outcome [6] | outcome [7] | outcome [8] |
| --- | --- | --- | --- | --- | --- | --- | --- | --- |
| OCC(c1ccccc1)n1c(COc2ccc(Cl)cc2)nc2c(OCCCN3CCCCC3)cccc21 (stereo not drawn) | 68% (active) | 6% | -7% | 90% (active) | inactive | inactive | inactive | inactive |
| COc1ccc2nccc([C@@H](O)CN3CCC(NC(=O)c4ccc(-c5ccc(C#N)cc5)cc4)CC3)c2c1 | 91% (active) | 42% | 4% | 101% (active) | inactive | inactive | inactive | inactive |
| Cc1ccc(Cc2cnc(NCCSCc3ccc(CN4CCOCC4)o3)[nH]c2=O)cn1 | -3% | 2% | -4% | 95% (active) | inactive | inactive | inactive | inactive |
| CCOc1cc(C)ccc1C1CCN(CCCCNC(=O)c2ccc(-c3ccc(Cl)cn3)cc2)CC1 | 8% | 19% | -6% | 94% (active) | inactive | inactive | inactive | inactive |
| CNC(=O)c1c(NC(=O)c2cccs2)sc2c1CCCC2 | 2% | 2% | -1% | 94% (active) | inactive | inactive | inactive | inactive |
| Cc1cn(CC(=O)Nc2cccc(-c3cccc(-c4nc5c(C)cccc5[nH]4)c3)c2)c(=O)[nH]c1=O | 100% (active) | 2% | 5% | 100% (active) | inactive | inactive | inactive | inactive |
| CCCc1ccc(NC(=O)c2ccc(CN3CCCN(Cc4cccc(O)c4)CC3)cc2)cc1 | 63% (active) | 51% (active) | -1% | 101% (active) | inactive | inactive | inactive | inactive |
| CCCCc1ccc(NC(=O)Nc2cccc(CCNCc3ccccc3)c2)cc1 | 13% | 3% | 2% | 94% (active) | inactive | inactive | inactive | inactive |
| CCCCCCc1ncc(-c2cc3cc(O)c(-c4ccccc4)cc3oc2=O)s1 | 63% (active) | 4% | -8% | 90% (active) | inactive | inactive | inactive | inactive |
| CCOc1cc(N)c2nc3ccc([N+](=O)[O-])cc3cc2c1 | 78% (active) | 73% (active) | 7% | 100% (active) | inactive | inactive | inactive | inactive |
| O=S(=O)(c1ccc(Cl)cc1Cl)N1CCCCC(c2ccc(C(F)(F)F)cc2)=N1 | 99% (active) | 10% | 4% | 100% (active) | inactive | inactive | inactive | inactive |
| O=C(/C=C/c1ccc(Cl)c(Cl)c1)N1CCC(CCN2CCC(c3c[nH]c4cc5c(cc34)OCO5)CC2)CC1 | 65% (active) | 46% | -4% | 99% (active) | inactive | inactive | inactive | inactive |
| CN(C1CCC(NC(=O)/C=C/c2ccccc2)CC1)C1CC2(CCN(C(=O)OC(C)(C)C)CC2)c2ccccc21 (stereo not drawn) | 95% (active) | 16% | 5% | 95% (active) | inactive | inactive | inactive | inactive |
| Cc1c(CNCCCNc2nc3ccccc3[nH]2)[nH]c2cc(Cl)cc(Cl)c12 | -1% | 59% (active) | -6% | 101% (active) | inactive | inactive | inactive | inactive |
| O=C(Nc1ccsc1C(=O)NC1CCCCC1)c1ccc(F)cc1 | 11% | 3% | 6% | 86% (active) | inactive | inactive | inactive | inactive |
| COc1ccccc1Nc1nc(NC2CCN(C)CC2)cc(-c2cccc(C(F)(F)F)c2)n1 | 71% (active) | 100% (active) | -10% | 95% (active) | inactive | inactive | inactive | inactive |
| Cc1sc2cc(Cl)cc(Cl)c2c1S(=O)(=O)Nc1ccc2nccc(N3CCNCC3)c2c1 | 99% (active) | 24% | -8% | 100% (active) | inactive | inactive | inactive | inactive |
| Cn1cncc1-c1ccc2c(-c3ccsc3)cnc(N)c2c1 | 72% (active) | 41% | -3% | 97% (active) | inactive | inactive | inactive | inactive |
| COc1cc(C)c(C(O)CNC(C)CCc2ccccc2)cc1C (stereo not drawn) | 98% (active) | 1% | -2% | 98% (active) | inactive | inactive | inactive | inactive |
| Cc1[nH]c(C)c(-c2ccc(Oc3ccc(F)cc3)cc2)c(=O)c1Cl | 98% (active) | 14% | 4% | 99% (active) | inactive | inactive | inactive | inactive |

From PubChem BioAssay
